In ChEMBL document CHEMBL3988442, “University of Dundee, Small-Polar-MMV Screening Library” (2021):

Target: T1, Arginase-2, mitochondrial (Homo sapiens) (UniProt P78540)
T1 sequence (whole entry): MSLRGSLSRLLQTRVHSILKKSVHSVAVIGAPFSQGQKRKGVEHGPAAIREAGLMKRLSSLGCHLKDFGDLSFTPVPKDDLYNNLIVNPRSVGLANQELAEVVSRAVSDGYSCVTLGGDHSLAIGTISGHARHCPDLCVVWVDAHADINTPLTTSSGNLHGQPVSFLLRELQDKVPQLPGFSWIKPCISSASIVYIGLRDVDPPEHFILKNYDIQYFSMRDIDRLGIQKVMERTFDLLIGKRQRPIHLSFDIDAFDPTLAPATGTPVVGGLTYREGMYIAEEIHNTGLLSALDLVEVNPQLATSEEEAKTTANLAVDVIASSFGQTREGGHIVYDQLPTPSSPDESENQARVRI
Assay: in vitro enzyme assay to detect the production of urea directly proportional to the activity of Arginase II
Format: functional
Parameters: scale not given: in the data most compounds retested in dose-response had high values
Conditions: 33.3 µM

| Compound | Percent Effect [%] |
| --- | --- |
| CCCNCC1(O)CCCN(Cc2cccc(C)c2)C1=O (stereo not given) | -1.82 |
| COCCC1(CO)CCCN(Cc2ccc(F)c(C)c2)C1 (stereo not given) | -1.24 |
| Cn1cc(C(=O)N[C@@H]2CN(Cc3cccs3)[C@@H]3CCCO[C@@H]32)cn1 | -49.6 |
| Cn1ccnc1-c1cccc(NC(=O)NCCCO)c1 | 19.4 |
| CC(C)(C)NC(=O)CNC(=O)CCc1ccccc1Br | 23.4 |
| c1ccc(CN2CCCC(c3nccnc3-n3ccnc3)C2)cc1 (stereo not given) | -0.233 |
| COc1ccc2nnc(CCCC(=O)NCCC3=CCCCC3)n2n1 | -7.57 |
| Cc1cnn(CC2CN(Cc3nc(N)c4ccccc4n3)CCO2)c1 (stereo not given) | -1.47 |
| O=C(c1ccccn1)N1CCc2nc(-c3cnccn3)nc(O)c2C1 | -0.232 |
| NCC(c1ccccc1)N1CCc2sccc2C1 (stereo not given) | -5.92 |
| Cc1cc(C(=O)N2Cc3ccccc3OC3(CCOCC3)C2)nc(N)n1 | -4.87 |
| CC1=Nc2c(c(=O)[nH]n2C(C)C)C(c2ccccc2)S1 (stereo not given) | -3.7 |
| FC(F)(F)c1cc(N2CCc3ncnc(NC4CC4)c3CC2)ncn1 | -57.5 |
| O=C(Nc1ccc(F)cc1F)Nc1c[nH]c(=O)[nH]c1=O | 0.645 |
| Cn1c(Cn2cccn2)nnc1C1CCN(Cc2cccnc2N)CC1 | 0.883 |
| Cc1ccc(C2CSCCN2C(=O)C2=CCCC2)o1 (stereo not given) | 1.24 |
| COC(=O)c1cccc(C(=O)N2CCN(c3cccc(C)c3C)CC2)n1 | 0.645 |
| NS(=O)(=O)N1CCc2ccc(NC(=O)Cc3ccc(F)cc3)cc21 | -39.1 |
| COc1ccccc1C1CNC(=O)c2nc(-c3cnn(C)c3)[nH]c2C1 (stereo not given) | 1.43 |
| O=C1NCCN1C1CCN(Cc2nc(-c3ccoc3)no2)CC1 | -2.85 |
